“And” between values parts separate entries of the source, which are not always exact repeats. Identical values can stand only once. The whole screen tested about 390,000 compounds, of which about 4,000 (1%) were called active. Entries that show only a call come without a potency. Not shown: some 7% with an inconclusive outcome. The call rests on the fitted dose curve; in most records, active means well fitted inhibition curve with a large enough effect; inconclusive means small, poorly fitted or top-dose-only effect, or another doubt; inactive means no such curve, though single readings can be large or run the other way. For the sample, actives were picked, then their nearest neighbours and some compounds at random. Where a structure was tested more than once in an assay, its records may differ in their call.
Potency means the concentration at half of the fitted maximal effect.

Chain of DNA polymerase iota (Homo sapiens) (Q9UNA4 whole entry, looked up): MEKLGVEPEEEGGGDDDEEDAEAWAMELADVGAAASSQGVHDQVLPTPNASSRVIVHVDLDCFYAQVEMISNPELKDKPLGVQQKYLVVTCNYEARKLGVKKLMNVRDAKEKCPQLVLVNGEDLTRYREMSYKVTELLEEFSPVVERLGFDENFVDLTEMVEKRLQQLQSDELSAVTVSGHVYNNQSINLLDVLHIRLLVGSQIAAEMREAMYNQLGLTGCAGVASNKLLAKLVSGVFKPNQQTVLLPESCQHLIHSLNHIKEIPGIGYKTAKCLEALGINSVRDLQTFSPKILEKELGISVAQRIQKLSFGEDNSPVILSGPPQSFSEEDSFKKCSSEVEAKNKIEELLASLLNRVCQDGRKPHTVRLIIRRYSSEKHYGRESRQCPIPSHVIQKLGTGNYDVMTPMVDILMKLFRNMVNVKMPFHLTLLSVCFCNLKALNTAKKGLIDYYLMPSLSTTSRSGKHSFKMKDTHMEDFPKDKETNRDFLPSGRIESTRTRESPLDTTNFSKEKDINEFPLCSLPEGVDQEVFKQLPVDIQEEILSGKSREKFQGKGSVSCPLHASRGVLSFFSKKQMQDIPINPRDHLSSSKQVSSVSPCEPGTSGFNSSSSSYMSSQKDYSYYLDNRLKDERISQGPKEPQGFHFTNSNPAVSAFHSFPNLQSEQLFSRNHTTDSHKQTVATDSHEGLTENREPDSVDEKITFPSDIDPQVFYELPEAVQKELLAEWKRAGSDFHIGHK

The experiment has as its target DNA polymerase iota (Homo sapiens) (UniProt Q9UNA4). The experiment in a line: qHTS for Inhibitors of Polymerase Iota. The conditions noted are these: Pol iota fluorescent replication assay, 10 min; series mostly up to 115 µM. The essentials:
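Pol iota at 10 nM preincubated 15 min with compounds at room temperature; reaction started with fluorescent substrate, 50 nM final. Fluorescence read kinetically at 0 and 10 min; buffer-only wells as negative control.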
Turning to `O=C(CCc1nc(CN2CCN(S(=O)(=O)c3ccc(Br)cc3)CC2)no1)N1CCCCC1`, the Potency result is “inactive”. Take `CC1CCC2(CC1)N=C(c1ccccc1)C(=O)N2CC(=O)Nc1ccc(F)c(Cl)c1` (stereo not given): the Potency result was “inactive”.

As to `CCNC(=O)c1sccc1-n1cccc1`, the Potency result is “inactive”.

As for `COc1cccc(N2CC(NC(=O)/C=C\c3ccccc3)CC2=O)c1` (stereo not given), the Potency result is “inactive”.

`Cc1cc(C(=O)OCC(=O)NCc2ccco2)c(C)n1-c1ccccc1`: the Potency is 22.4 µM (active). With `Cc1noc(C)c1S(=O)(=O)Nc1ccc(C(=O)N2CCN(c3ccc(F)cc3)CC2)cc1`, the Potency was 79.4 µM (active). The result for `CCN(CCCNC(=O)c1cc(Nc2ccc(OC)cc2)nc2ccccc12)c1cccc(C)c1` reads “inactive”. The result for `CSc1nc(-c2ccccc2Cl)nc2c1Cc1c(CO)cnc(C)c1O2` reads “inactive”; that for `Cc1ccc(-c2nnc(SCC(=O)NCc3ccccc3)nc2-c2ccc(C)cc2)cc1`, “inactive”; that for `COc1cccc(CNC(=O)CSc2c3c(nc4cc(Cl)ccc24)CCCC3)c1`, “inactive”. As to `CCC(=O)N1CCc2cc(S(=O)(=O)NC(CC(C)C)C(=O)NCCc3cccc(C)c3)ccc21` (stereo not given), the Potency entry was “inactive”. As for `Cc1ccc(NC(=O)Cn2cnc3nc4c(cc3c2=O)CCCC4)cc1Cl`, the Potency entry was “inactive”. With `O=C(Nc1ccc(Cl)cc1)c1cnn2c1NC(=C1CC1)C=C2C(F)F`, the Potency result is “inactive”.

As for `COc1ccc(NC(=O)COc2ccc(C(=O)OCC(=O)N(C)C3CCS(=O)(=O)C3)cc2OC)cc1` (stereo not given), the Potency result is “inactive”.

Consider `COc1ccccc1N1CCN(c2ncnc3onc(-c4cccc(Cl)c4)c23)CC1`, for which the Potency entry was “inactive”. With `CCCC(=O)n1nc(-c2ccccc2)nc1N`, the Potency is 79.4 µM (active). As to `O=C(CSc1nc(=O)n(Cc2cccnc2)c2c1CCC2)Nc1ccc(F)cc1F`, the Potency entry was “inactive”. As for `CCOc1ccc(OCC)c(Nc2nc3ccccc3n3nnnc23)c1`, the entry is “inactive”; as for `CCCCc1nn2c(=O)cc(COC(=O)c3cccc(NC(=O)COc4ccccc4)c3)nc2s1`, “inactive”; as for `CC(C)N(C(=O)CSc1nnc(NC2CC2)s1)c1ccccc1`, “inactive”. On to `COc1ccc(-c2nc(=N)sn2-c2ccccc2)cc1`, for which the Potency entry is “inactive”. `CC(C)Nc1nnc(SCC(=O)c2c[nH]c3ccccc23)s1`: the Potency entry is “inactive”.

Turning to `Cc1[nH]n(-c2ccc([N+](=O)[O-])cc2)c(=O)c1C=NCCN1CCN(C(=O)c2ccccc2F)CC1`, the Potency entry was “inactive”. Consider `O=C(Nc1ccccc1)c1ccccc1OCc1ccccc1`, for which the Potency result was “inactive”. Consider `Cc1cc(OC(C)C(=O)Nc2sc3c(c2C(N)=O)CCCC3)ccc1Cl` (stereo not given), for which the Potency entry was “inactive”.

As for `N#Cc1c(C(F)(F)F)cc(-c2cccs2)nc1N1CCCCC1`, the Potency entry was “inactive”.

For the compound `O=C(COc1ccccc1C(=O)Nc1ccccc1)Nc1cccc(F)c1`, the Potency result is “inactive”. With `COCCCNC(=O)Cn1cc(/C=C(\C#N)C(=O)N2CCN(c3ccccc3)CC2)c2ccccc21`, the Potency result was “inactive”. In the case of `COc1ccc(/C=C/C(=O)c2cc(Br)ccc(=O)c2O)cc1`, the Potency is 2.51 µM (active). As for `CS(=O)(=O)c1ccc2c(c1)SC1=NC(=O)/C(=C/c3ccco3)C(=N)N12`, the figure is 14.1 µM (active); as for `Cc1ccccc1-n1c(=O)c2ccccc2n(Cc2ccc(F)cc2)c1=O`, “inactive”; as for `CN(C(=O)CN1C(=O)/C(=C/c2ccc(Cl)cc2)SC1=S)C1CCS(=O)(=O)C1` (stereo not given), “inactive”. As to `CCCC12CN3CC(C)(CN(C1)C3c1ccccc1Cl)C2=O` (stereo not given), the Potency result is “inactive”. With `COc1ccc(/C=C/C(=O)OCC(=O)NC2CCCCCC2)cc1OC`, the Potency is 89.1 µM (active). Consider `OC[C@H]1O[C@@H](n2cnc3c(N[C@H]4CC5CCC4C5)ncnc32)[C@H](O)[C@@H]1O` (stereo not given in full), for which the Potency entry is “inactive”. `COc1ccc(NC(=O)c2ccco2)cc1NC(=O)c1ccc(C#N)cc1F`: the Potency entry was “inactive”. In the case of `CCOc1ccccc1NC(=O)Cn1c2ncccc2c(=O)n1-c1ccc(C)c(C)c1`, the Potency entry is “inactive”. As for `CN(CCOc1ccccc1)C(=O)c1cc(COc2c(F)cccc2F)on1`, the entry is “inactive”.

For `CCc1nnc(NC(=O)c2ccc(S(=O)(=O)NC3CCCCC3)cc2)s1`, the Potency entry is “inactive”. The result for `CCc1nc2nc(C)cc(Nc3ccc(F)c(Cl)c3)n2n1` reads “inactive”; that for `NNc1cccc(C=Cc2ccccc2)cc1=O`, 25.1 µM (active). As for `COc1ccc(C(=O)Nc2cccc(C(=O)OCc3cc(=O)n4c5c(sc4n3)CCCC5)c2)cc1`, the Potency result is “inactive”. The result for `O=C(c1cc(-c2ccc(Cl)s2)nc2ccccc12)N1CCOCC1` reads “inactive”; that for `CCC(CC)C(=O)Nc1ccc(S(=O)(=O)Nc2nccs2)cc1`, “inactive”. On to `O=C(Nc1ccc(-c2ccc3nncn3n2)cc1)C1CCCCC1`, for which the Potency entry is “inactive”. `Cc1ccc(/C=N/NC(=S)NC2CCCCC2)o1`: the Potency result was “inactive”.

As to `Cc1ccc(-c2onc(C)c2C)cc1S(=O)(=O)Nc1ccccn1`, the Potency result was “inactive”. As for `Cc1ccc(N(CC(=O)NCC(C)c2ccccc2)S(=O)(=O)N(C)C)cc1` (stereo not given), the entry is “inactive”; as for `CCOc1cc(C(=O)NCCc2csc3nc(-c4ccc(C)cc4)nn23)cc(OCC)c1OCC`, “inactive”. Consider `COc1ccc(OC)c(-n2nnc(-c3nc(-c4cc(OC)c(OC)c(OC)c4)no3)c2C)c1`, for which the Potency entry was “inactive”. The result for `CC(C)(C)n1ncc2c(=O)n(Cc3ccc(C(=O)c4ccccc4)cc3)cnc21` reads “inactive”; that for `COc1ccc(NS(=O)(=O)c2cc3c4c(c2)CC(=O)N4CCC3)cc1Cl`, “inactive”. `CCOc1ccccc1NC(=O)CCc1nnc2ccc(NCc3ccco3)nn12`: the Potency is 50.1 µM (active). `Cc1nc(C)c(C(=O)N(c2ccc(C)c(C)c2)C(C(=O)NCc2ccco2)c2ccccc2)s1` (stereo not given): the Potency is 79.4 µM (active). As for `CCC(Sc1nnc(-c2ccc(OC)cc2)c(-c2ccc(OC)cc2)n1)C(=O)NC1CCCCC1` (stereo not given), the entry is “inactive”. On to `CC1(C)CC(=O)C(N=Nc2ccc(S(=O)(=O)N3CCCCCC3)cc2)=C(O)C1`, for which the Potency entry is “inactive”. The result for `CC1(C)CCc2cc(S(=O)(=O)N3CCN(c4nc(-c5cccs5)nc5ccccc45)CC3)ccc2O1` reads “inactive”. As for `CC(C)(C)c1ccc(C(=O)C[n+]2cccc3cc(Cl)ccc32)cc1`, the entry is “inactive”; as for `COc1ccc(Cl)cc1C(=O)NNC(=S)NC(=O)/C=C/c1ccco1`, “inactive”; as for `CC(C)(C)C1CCC(NC(=O)c2cnn3c2NC(=C2CC2)C=C3C(F)F)CC1` (stereo not given), “inactive”. On to `CC(C)(C)n1ncc2c(=O)n(Cc3ccc(Cl)cc3)cnc21`, for which the Potency entry was “inactive and 10 µM (active)”. Turning to `CC(=O)Nc1c2c(nn1-c1cccc(C)c1)CSC2`, the Potency is 50.1 µM (active). As for `O=C(Nc1cc(Cl)cc(Cl)c1)c1ccc2c(c1)N(Cc1cccc(Cl)c1)C(=O)c1ccccc1S2=O` (stereo not given), the entry is “inactive”; as for `CN(c1ccc(O)cc1)c1nc(-c2cccnc2)cs1`, “inactive”; as for `Cc1ccc(S(=O)(=O)N2CCN(S(=O)(=O)N3CCOCC3)CC2)cc1`, “inactive”.

Turning to `O=C(CNC(=O)c1ccc2ccccc2c1)Nc1ncccc1O`, the Potency result is “inactive”. Take `CC(C)CNC(=O)COC(=O)/C=C/c1ccco1`: the Potency result is “inactive”. `CC(C)(C)OC(=O)N1CCC(c2c(C(=O)NCCc3ccsc3)cnn2-c2ccc(F)cc2F)CC1`: the Potency result was “inactive”. For `O=C(Nc1ccc(F)cc1F)c1ccc2c(=O)n3c(nc2c1)CCCCC3`, the Potency result is “inactive”. Regarding `CCN(CC(=O)Nc1ccc(C)c(S(=O)(=O)N(C)C)c1)Cc1ccccc1`, the Potency entry is “inactive”. The result for `Cc1ccc(CCNC(=O)c2ccc(CNS(=O)(=O)c3ccc(C)cc3)cc2)cc1` reads “inactive”; that for `COc1ccc(Cn2c(=O)[nH]c3cc(C(=O)N4CCN(C(=O)c5ccco5)CC4)ccc3c2=O)cc1`, “inactive”. As for `COC(=O)COc1ccc2c(c1C)O/C(=C\c1ccco1)C2=O`, the figure is 89.1 µM (active); as for `Cc1ccccc1NC(=O)CN1C(=O)C(C)(C)c2ccccc21`, “inactive”. In the case of `COc1ccc(CC(=O)n2nc(-c3cccnc3)nc2N)cc1`, the Potency entry is “inactive”. `Cc1ccc(/C=N/NC(=O)Cn2nc(C)c(Br)c2C)o1`: the Potency entry is “inactive”. With `CC1(C)N=C(SCc2ccccc2Cl)c2ccccc2N1`, the Potency result is “inactive”. Take `Cc1nn2c3cc(N4CCOCC4)ccc3nc2c2ccccc12`: the Potency entry was “inactive”. Regarding `O=C(O)C(c1ccccc1)N1C(=O)/C(=C\c2ccc(-c3cccc(Cl)c3)o2)SC1=S` (stereo not given), the Potency was 31.6 µM (active). In the case of `CN(C)c1nccc(NCc2ccccc2)c1C#N`, the Potency result was “inactive”. Turning to `CS(=O)(=O)c1ccc(C(=O)OCC(=O)NNC(=O)COc2ccc(Cl)cc2)cc1`, the Potency is 79.4 µM (active). On to `COc1ccc(/C=C/C(=O)NC(=S)N2CCCC(C(N)=O)C2)cc1` (stereo not given), for which the Potency result was “inactive”.

With `CCc1cccc(C)c1NS(=O)(=O)c1ccc(-c2cc(C)no2)s1`, the Potency result was “inactive”. The result for `O=c1[nH]n2c(=O)c3c([nH]c2c1N=Nc1ccccc1)CCC3` reads 50.1 µM (active); that for `CC1CCN(S(=O)(=O)c2ccc3c(ccn3CCC(=O)NCc3ccc(N(C)C)cc3)c2)CC1`, “inactive”; that for `CCCNC(=O)C(CC)n1nc(CC)n2c(cc3oc(C)cc32)c1=O` (stereo not given), “inactive”. Take `COc1ccc(Cl)cc1NC(=O)CCS(=O)(=O)c1ccc(Br)cc1`: the Potency is 56.2 µM (active).

Take `COc1ccc(C(=O)n2nc(-c3ccc(Cl)cc3)nc2N)cc1OC`: the Potency result was “inactive”. On to `Cc1ccc2ncc(C(=O)Nc3ccc(OC(F)(F)F)cc3)c(=O)n2c1`, for which the Potency entry is “inactive”.

As to `Cc1cc(=O)oc2c(C)c(OCC(=O)NCCN3CCOCC3)ccc12`, the Potency entry was “inactive”. Turning to `COc1cc(OC)c(OC)cc1/C=C1\C=Cc2ccccc21`, the Potency result is “inactive”. On to `O=C(O)C1CCN(c2ccc([N+](=O)[O-])cc2[N+](=O)[O-])CC1`, for which the Potency was 20 µM (active).

`Cc1ccc(/C=C(\C#N)C(=O)Nc2cc(C)ccc2C)cc1`: the Potency result is “inactive”.

For the compound `CCCOC(=O)c1c(NC(=O)c2cc3nc(-c4ccc(OC)cc4)cc(C(F)(F)F)n3n2)sc2c1CCCC2`, the Potency entry was “inactive”. As for `O=C(O)CCCCCCCCc1cn(CN2C(=O)c3ccccc3C2=O)nn1`, the entry is “inactive”; as for `COc1ccc(Cl)cc1-n1c(CCC(=O)O)ccc1-c1ccc(C)cc1`, “inactive”.

Turning to `Cc1ccc(OCC(=O)Nc2ccccc2C(=O)NC2CC2)cc1C`, the Potency entry was “inactive”. On to `CCc1ccc2nc3sc(C(=O)Nc4nnc(CC)s4)c(N)c3cc2c1`, for which the Potency was 22.4 µM (active). On to `CCOC(=O)c1c(C)[nH]c2c1-c1ccccc1C(=O)C2=O`, for which the Potency is 1.41 µM (active).

Take `CC(C)(C)OC(=O)N(Cc1ccco1)S(=O)(=O)c1ccccc1Br`: the Potency entry is “inactive”.

The values above are taken from PubChem BioAssay AID588590 (National Center for Advancing Translational Sciences (NCATS), 2011).
